Our source for the growth values is PubChem BioAssay (NCI).

Several values for one entry are separate records, joined by “and”; a condition that tells them apart may be missing. Equal values may be shown once. Compounds without any hit were thinned out: in the full panel of roughly 83,000, 20% have a hit.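 For each line, cells grew in 96-well plates with the test compound present at a single concentration for 48 hours.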 Activity calls are given as the source filed them.

For this experiment, the system named is SNB-75 CNS. The experiment is described as follows: NCI-60 one-dose screen, 48 h (100 = growth as untreated, 0 = no growth, -100 = all killed). The conditions noted are these: 10 µM unless noted. Here is the method: Growth inhibition of the SNB-75 human tumor cell line is measured as a screen for anti-cancer activity. Cells are grown in 96 well plates and exposed to the test compound for 48 hours. Compounds are tested at a single concentration, which is 10^-5 M for most compounds. The reported endpoint is percent growth (GI% or GIPRCNT), where numbers from 0 - 100% represent growth inhibition, and numbers from -100% - 0 represent cell death. For example, a value of 40 represents 60% growth inhibition. A value of 0 means no net growth occurred over the course of the experiment. A value of -40 indicates 40% of cells at the beginning of the experiment died by the end of the experiment. A value of -100 means all cells are dead at the end of the experiment.
NCI-60 Human Tumor Cell Lines Screen was performed using the standard one-dose NCI protocol, which is described in more detail at https://dtp.cancer.gov/discovery_development/nci-60/default.htm.
Compounds with GIPRCNT values below 10 were considered active. Activity score was based on GIPRCNT using the following formula: […]
Score is 0 for GIPRCNT values of 100 or above, 50 for GIPRCNT values of 0, and 100 for GIPRCNT values of -100.
In the case of `O=C1NC(=O)C(=C/C=C/c2ccccc2)C(=O)N1`, the growth is 24.3% (inactive).

Take `O=C(Cc1ccccc1)c1ccccc1`: the growth is 86.8% (inactive).

For the compound `CC[C@H](C)[C@H](NC(=O)[C@H]1CCCCN1C)C(=O)N(C)[C@H](CCc1nc(C(=O)N[C@@H](Cc2ccccc2)C[C@H](C)C(=O)O)cs1)C(C)C`, the growth is 28.3% (inactive).

Consider `COc1cc(/C=C\[N+](=O)[O-])ccc1OCc1ccccc1`, for which the growth is 79.2% (inactive).

For `CC[C@H](C)[C@H](NC(=O)C12CC(NC)(C1)C2)C(=O)N(C)[C@H](C[C@@H](OC(C)=O)c1nc(C(=O)N[C@@H](Cc2ccccc2)C[C@H](C)C(=O)OC)cs1)C(C)C`, the growth is 23.5% (inactive).

In the case of `C=CC[PH+](c1ccccc1)c1ccccc1.C=CC[PH+](c1ccccc1)c1ccccc1.[Pt+2].[S-]c1ncccn1.[S-]c1ncccn1`, the growth is 58.3% (inactive).

Turning to `COC(=O)CCP(CCC(=O)OC)c1ccccc1`, the growth was 89.5% (inactive).

`CC1(C)N=C(N)N=C(N)N1c1ccc(CCC(=O)Nc2ccc(S(=O)(=O)F)cc2)cc1`: the growth is 51.8% (inactive).

As to `CC1=C([Te]c2ccccc2)C(=O)c2ccccc2C1=O`, the growth is -25.6% (active).

Regarding `C[C@]12CC[C@H]3[C@@H](CC=C4c5nc(-c6ccc(Br)cc6)sc5CC[C@@]43C)[C@@H]1CC[C@@H]2O`, the growth was 78.4% (inactive).

Regarding `O=S(OO)c1cc(Cl)c(O)c(Cl)c1` (stereo not given), the growth was 78.5% (inactive).

On to `COc1cc(C=C2C(=O)NC(=O)NC2=O)ccc1O`, for which the growth is 96% (inactive).

With `O=[N+]([O-])c1ccc(CI)cc1`, the growth is 96.4% (inactive).

For the compound `O=Cc1cn(Cc2ccccc2)c2ccccc12`, the growth was 67.8% (inactive).

On to `Oc1cc(Cl)ccc1Oc1ccc(Cl)cc1Cl`, for which the growth is 48.3% (inactive).

Turning to `O=C(CBr)OCCOC(=O)CBr`, the growth is 91.2% (inactive).

In the case of `COCC1OC2OC3C(COC)OC(OC4C(COC)OC(OC5C(COC)OC(OC6C(COC)OC(OC7C(COC)OC(OC8C(COC)OC(OC1C(O)C2O)C(O)C8O)C(O)C7O)C(O)C6O)C(O)C5O)C(O)C4O)C(O)C3O` (stereo not given) (tested in a mixture with another compound), the growth is 86.1% (inactive).

For `COc1c(O)cc2c(c1OC)-c1ccc(SC)c(=O)cc1C(NC(C)=O)CC2` (stereo not given), the growth is -13.2% (active).

For the compound `CN(C)c1ccc([N+](=O)[O-])c([N+](=O)[O-])c1`, the growth is 93% (inactive) and 86.4% (inactive).

As to `CC[PH+](CC)CC.O=COC1OC([S-])C(OC=O)C(OC=O)C1OC=O.[Au+]` (stereo not given), the growth was -24.2% (active).

For the compound `O=C1c2ccccc2C(=O)N1N1CC1c1ccccc1` (stereo not given), the growth is 100% (inactive).

Take `O=C(O)C(O)c1ccc(Cl)cc1` (stereo not given): the growth is 100% (inactive) and 112% (inactive).

Take `C[C@]12CC[C@H](O)C[C@@H]1CC[C@@H]1[C@@H]2CC[C@]2(C)OC(=O)CC[C@@H]12`: the growth is 85.8% (inactive).

As to `NC1CN2CCC1CC2` (stereo not given), the growth is 73.9% (inactive).

For `O=C(O)c1cc([N+](=O)[O-])cc([N+](=O)[O-])c1`, the growth is 86.8% (inactive).

Turning to `O=C=Nc1ccc(Br)cc1`, the growth was 99.1% (inactive).

With `CC[C@H](C)[C@H](NC(=O)[C@H]1CCCCN1C)C(=O)N(C)[C@H](C[C@@H](OC(C)=O)c1nc(C(=O)N[C@@H](Cc2ccccc2)C[C@H](C)C(=O)O)cs1)C(C)C`, the growth was 31.4% (inactive).

On to `C=CC[PH+](c1ccccc1)c1ccccc1.C=CC[PH+](c1ccccc1)c1ccccc1.[Pt+2].[S-]c1nc2ccccc2[nH]1.[S-]c1nc2ccccc2[nH]1`, for which the growth was -64.5% (active).

With `C[C@]12CCc3sc(Nc4ccc(F)cc4F)nc3C1=CC[C@@H]1[C@@H]2CC[C@]2(C)C(=O)CC[C@@H]12`, the growth is 69.4% (inactive).

Consider `CC[C@H](C)[C@H](NC(=O)c1ncccn1)C(=O)N(C)[C@H](C[C@@H](OC(C)=O)c1nc(C(=O)N[C@@H](Cc2ccccc2)C[C@H](C)C(=O)OC)cs1)C(C)C`, for which the growth was -3.1% (active).

For `CCCCCCCCCCCCCCCC[N+](C)(C)C`, the growth was -77.5% (active) and -23.3% (active).

As to `O=C(O)c1ccc(=O)[nH]c1`, the growth was 101% (inactive) and 91.6% (inactive).

Regarding `C/C=C(/C)C(=O)O[C@H]1CC[C@@]2(C)[C@@H]3CC[C@H]4[C@]5(O)C[C@H](O)[C@@]6(O)[C@@H](CN7C[C@@H](C)CC[C@H]7[C@@]6(C)O)[C@]5(O)C[C@@]42O[C@@]13O`, the growth was 79.9% (inactive).

With `Cc1cc(N(CCCl)CCCl)ccc1C=Nc1ccc(-c2csc(-c3ccccc3)n2)cc1`, the growth was 84.6% (inactive).

Consider `CCCN1C(=O)NC(=O)C(CC)(N2C(=O)c3c(F)c(F)c(F)c(F)c3C2=O)C1=O` (stereo not given), for which the growth was -52.1% (active).

In the case of `CCOC(=O)c1ccccc1C(=O)OCC`, the growth was 83.3% (inactive).

For the compound `CC[C@H](C)[C@H](NC(=O)[C@H]1CCCCN1C)C(=O)N(C)[C@H](C[C@@H](OC(C)=O)c1nc(C(=O)NC23C4C5C2C2C3C4C52C(=O)OC)cs1)C(C)C` (stereo not given in full), the growth was 22.9% (inactive).

On to `O=S(=O)(c1ccc(O)cc1)c1ccccc1O`, for which the growth was 96.7% (inactive).

For `Cc1cc[n+](CCc2ccccc2)cc1`, the growth was 96.3% (inactive) and 84.1% (inactive).

For `O=P1(N(CCCl)CCCl)NCCCO1` (stereo not given), the growth was 102% (inactive).
